Compound activity (PubChem BioAssay)
NR2F2 inh: inhibitors of human COUP-TFII (NR2F2) | P24468 | HEK293T NGFI-A luciferase reporter, luminescence | inhibition, % at 8.6 µM | actives 0.7% (n = 370,000) | AID 686940;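 active means inhibition above a per-plate cutoff, mean inhibition of test wells between control levels plus 3 SD, cut at about 38% in these data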;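 further: cells cotransfected with COUP-TFII expression vector driving the NGFI-A reporter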
NCOA2 inhibitor: human SRC2 (NCOA2) inhibition | Q15596 | HEK293 GAL4-SRC2 luciferase reporter, luminescence | inhibition, % at 9 µM | actives 0.17% (n = 370,000);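 active means inhibition above the mean inhibition of all tested compounds plus 3 SD, set per campaign, cut at about 52% in these data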
LRH-1 inv ag: NR5A2 inverse agonism in reporter assay. HEK293T StAR-luciferase reporter, LRH-1 transfected, 24 h. inhibition, % at 3.6 µM. actives 0.13% (n = 360,000);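 active means inhibition above the mean inhibition of all tested compounds plus 3 SD, cut at about 73% in these data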
Target sequence (O00482 whole entry, looked up): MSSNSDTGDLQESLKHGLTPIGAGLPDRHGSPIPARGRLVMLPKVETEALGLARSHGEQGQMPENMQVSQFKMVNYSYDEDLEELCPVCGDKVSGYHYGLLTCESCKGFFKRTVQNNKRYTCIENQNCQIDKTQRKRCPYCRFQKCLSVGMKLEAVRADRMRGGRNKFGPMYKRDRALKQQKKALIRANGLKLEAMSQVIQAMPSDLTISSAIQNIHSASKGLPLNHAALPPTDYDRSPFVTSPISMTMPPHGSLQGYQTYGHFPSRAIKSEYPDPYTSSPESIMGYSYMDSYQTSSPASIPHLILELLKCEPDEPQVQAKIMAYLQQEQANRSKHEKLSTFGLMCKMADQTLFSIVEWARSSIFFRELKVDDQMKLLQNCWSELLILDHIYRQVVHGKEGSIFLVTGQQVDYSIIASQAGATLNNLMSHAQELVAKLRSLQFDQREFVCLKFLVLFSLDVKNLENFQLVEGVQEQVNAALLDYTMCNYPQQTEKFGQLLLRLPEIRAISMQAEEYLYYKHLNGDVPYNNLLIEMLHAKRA
NCOA1 inh: inhibitors of human steroid receptor coactivator 1 (SRC1) | inhibition, % at 3.6 µM | actives 0.12% (n = 360,000) | HEK293 GAL4-SRC1 luciferase reporter, luminescence | Q15788;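 active means inhibition above the campaign mean plus 3 SD, with each screening campaign given its own cutoff, cut at about 60% in these data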
NCOA3 inh: human NCOA3 inhibition. inhibition, % at 3.6 µM. AID 588352. actives 0.17% (n = 360,000). HEK293 GAL4-SRC3 luciferase reporter, luminescence;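 active means inhibition above a per-campaign cutoff, the mean of all compounds plus 3 SD, cut at about 60% in these data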;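 further: higher means less SRC3-driven luciferase light from the GAL4 reporter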
Gal4-VP16 ctr: counter-screen for COUP-TFII antagonists: inhibitors of VP16. shares compounds with NR2F2 inh. HEK293 Gal4-VP16 luciferase reporter, luminescence. AID 687007. actives 25% (n = 2,500). inhibition, % at 8.5 µM; in the data active means inhibition above about 13%
COUP-TFII conf: COUP-TFII (NR2F2) inhibition, confirmation assay | actives 45% (n = 2,500) | HEK293 NGFI-A luciferase reporter, luminescence | inhibition, % at 8.5 µM | shares compounds with NR2F2 inh;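 active means mean inhibition over three repeats above a set limit taken from the earlier primary screen, cut at about 38% in these data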
Numbers stand for hits; ! = not active in a repeat. Most compounds without a hit are left out; they make up all but 0.83% or so of the library.

`O=C(Nc1ccc(S(=O)(=O)N2CCCCC2)cc1)c1ccc(CN2CCOCC2)cc1` gave LRH-1 inv ag inactive, NCOA1 inh inactive and NCOA3 inh inactive.
COc1ccc(NC(=O)Cn2cc(C(C)=O)c3ccccc32)cc1 was read as NR2F2 inh 48, NCOA2 inhibitor inactive, LRH-1 inv ag inactive, NCOA1 inh inactive, NCOA3 inh inactive, Gal4-VP16 ctr inactive and COUP-TFII conf inactive.
CN(Cc1cnc2nc(N)nc(N)c2n1)c1ccc(C(=O)NC(CCC(=O)O)C(=O)O)c2ccccc12 (stereo unspecified) was read as NR2F2 inh inactive, NCOA2 inhibitor inactive, LRH-1 inv ag inactive, NCOA1 inh 72.7 and NCOA3 inh 64.1.
`CCCc1ccc(-c2ccc(/C=C/C(=O)O)cc2)nc1` gave NR2F2 inh 98, NCOA2 inhibitor 88, LRH-1 inv ag 78, NCOA1 inh 71, NCOA3 inh 65, Gal4-VP16 ctr 91 and COUP-TFII conf 102.
CN(C)c1ccc(/C=C/c2cccc[n+]2[O-])cc1 was read as NR2F2 inh inactive, NCOA2 inhibitor inactive, LRH-1 inv ag inactive, NCOA1 inh inactive and NCOA3 inh inactive.
`Cc1cccc(OCC(=O)Nc2ccc3c(c2)nc(CCN2CCN(c4ccccn4)CC2)n3C)c1` gave NR2F2 inh 52.2, NCOA2 inhibitor inactive, LRH-1 inv ag inactive, NCOA1 inh inactive, NCOA3 inh inactive, Gal4-VP16 ctr inactive and COUP-TFII conf inactive.
CCC[C@H]1[C@@H](NC(=O)c2cccc(N(C)C)c2)CC[C@@]23CCCN2C(=O)CCC[C@@H]13 was read as NR2F2 inh inactive.
For COc1ccc(NC(=O)C2Cc3c(-c4ccc(Cl)cc4)ccnc3O2)cc1OC (stereo unspecified) the results were NR2F2 inh 64, NCOA2 inhibitor inactive, LRH-1 inv ag inactive, NCOA1 inh inactive, NCOA3 inh inactive, Gal4-VP16 ctr inactive and COUP-TFII conf 54.
Screening Cc1ccccc1C(=O)N1CCN(c2ccc(NC(=S)NC(=O)c3ccco3)cc2)CC1 returned NR2F2 inh 46.2, NCOA2 inhibitor inactive, LRH-1 inv ag inactive, NCOA1 inh inactive, NCOA3 inh inactive, Gal4-VP16 ctr inactive and COUP-TFII conf inactive.
For O=C(CN1CCN(Cc2ccccc2)CC1)N/N=C\c1ccccc1[N+](=O)[O-] the results were NR2F2 inh inactive and NCOA2 inhibitor inactive.
Screening CCN=c1scc(-c2ccc3c(c2)NC(=O)CO3)n1N=C1CCCC1 returned NR2F2 inh 47!, NCOA2 inhibitor inactive, LRH-1 inv ag inactive, NCOA1 inh inactive, NCOA3 inh inactive, Gal4-VP16 ctr inactive and COUP-TFII conf 53.
For Cc1ccc(F)cc1CNC(=O)c1cc(COc2ccc3ncccc3c2)on1 the results were NR2F2 inh 41, NCOA2 inhibitor inactive, LRH-1 inv ag inactive, NCOA1 inh inactive, NCOA3 inh inactive, Gal4-VP16 ctr inactive and COUP-TFII conf 50.
For O=C(NCCCc1ccccc1)[C@H](Cc1ccccc1)NC1(C(=O)NCCc2c[nH]c3ccccc23)CCOCC1 the results were NR2F2 inh inactive.
`CCCn1c(C)cc(C(=O)CN2C(=O)c3ccccc3S2(=O)=O)c1C` gave NR2F2 inh 85.2, NCOA2 inhibitor 81.8, LRH-1 inv ag 80.9, NCOA1 inh 75.1, NCOA3 inh 72.6, Gal4-VP16 ctr 77.4 and COUP-TFII conf 90.5.
Screening Fc1ccccc1CNc1ncnc2sccc12 returned NR2F2 inh 48, NCOA2 inhibitor inactive, LRH-1 inv ag inactive, NCOA1 inh inactive, NCOA3 inh inactive, Gal4-VP16 ctr inactive and COUP-TFII conf 41.
`COc1ccc(CCNc2ncnc3sccc23)cc1OC` gave NR2F2 inh 74, NCOA2 inhibitor inactive, LRH-1 inv ag inactive, NCOA1 inh inactive, NCOA3 inh inactive, Gal4-VP16 ctr inactive and COUP-TFII conf 77.
`CN(Cc1ccccc1)C(=O)OCc1cn(Cc2ccccc2F)nn1` gave NR2F2 inh inactive and NCOA2 inhibitor inactive.
